HEK cytotox = kills HEK 293 cells | HEK 293 viability, ATP luminescence (CellTiter-Glo), 48-72 h | Potency, µM (highest dose often 115 µM), without a hit: top-dose activity change, negative = cytotoxicity, most hits filed as inhibitors | actives 6.6% (n = 94,000) | AID 1345083; also: nearly all actives have a fitted effect of over 60% in size
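CellTiter-Glo luminescence (cellular ATP) was read after 48 or 72 hr of compound exposure at 37 degree Celsius. Cells were HEK 293 plated at 250 cells/well.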
FLuc inh = blocks purified firefly luciferase enzyme activity | P08659 | purified P. pyralis luciferase, luminescence, biochemical | Potency, µM (doses to about 115 µM), usual class: inhibitors | actives 2.5% (n = 76,000) | AID 1347043; also: nearly all actives have a fitted effect of over 65% in size
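Inhibitors were tested against purified firefly luciferase in a biochemical, low-substrate format (both substrates at 10uM) and luminescence measured with a CCD imager.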
hNpr1 antagonist = blocks ANP-stimulated signaling of human Npr1 receptor; AID 1347048; P16066; Potency, µM (titrated, usually from 46.3 µM), without a hit: at the highest dose activity change, negative = inhibition, hits mostly inhibitors; actives 1.6% (n = 76,000); HEK293 hNpr1 GloSensor cGMP, ANP-stimulated luminescence; calls by dose curve; also: nearly all actives have a fitted effect of over 60% in size
Target sequence (P16066 whole entry, looked up): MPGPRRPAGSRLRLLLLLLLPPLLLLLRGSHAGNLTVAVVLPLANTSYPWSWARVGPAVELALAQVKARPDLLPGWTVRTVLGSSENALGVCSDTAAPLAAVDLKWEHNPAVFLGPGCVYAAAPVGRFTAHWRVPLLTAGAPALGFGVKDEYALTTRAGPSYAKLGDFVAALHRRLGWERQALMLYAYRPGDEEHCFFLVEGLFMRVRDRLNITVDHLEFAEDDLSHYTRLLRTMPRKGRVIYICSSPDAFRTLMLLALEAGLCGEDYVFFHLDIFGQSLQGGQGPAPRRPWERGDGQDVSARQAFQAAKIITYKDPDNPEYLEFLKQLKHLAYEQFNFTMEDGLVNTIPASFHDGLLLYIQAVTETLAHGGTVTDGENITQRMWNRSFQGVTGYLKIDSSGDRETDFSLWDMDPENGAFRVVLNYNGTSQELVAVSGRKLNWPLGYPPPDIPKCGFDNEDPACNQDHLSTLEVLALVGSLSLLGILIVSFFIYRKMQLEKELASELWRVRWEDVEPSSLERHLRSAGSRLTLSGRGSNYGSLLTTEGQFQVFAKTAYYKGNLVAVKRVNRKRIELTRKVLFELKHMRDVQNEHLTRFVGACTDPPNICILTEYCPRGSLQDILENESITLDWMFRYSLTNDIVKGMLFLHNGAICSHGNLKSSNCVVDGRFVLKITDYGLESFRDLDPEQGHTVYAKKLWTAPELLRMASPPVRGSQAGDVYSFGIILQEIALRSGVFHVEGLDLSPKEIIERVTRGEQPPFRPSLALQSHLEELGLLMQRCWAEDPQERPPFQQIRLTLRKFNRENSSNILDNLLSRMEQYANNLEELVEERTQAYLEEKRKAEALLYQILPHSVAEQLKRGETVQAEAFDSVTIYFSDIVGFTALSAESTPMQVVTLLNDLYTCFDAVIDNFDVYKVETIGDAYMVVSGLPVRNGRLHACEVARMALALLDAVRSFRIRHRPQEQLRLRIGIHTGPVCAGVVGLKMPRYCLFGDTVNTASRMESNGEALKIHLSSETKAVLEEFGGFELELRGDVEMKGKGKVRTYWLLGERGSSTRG
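Compound pre-incubated 30 min at room temperature on GloSensor-loaded HEK293 cells stably carrying hNpr1 and the pGS-40F cGMP biosensor. Stimulation uses hNppA at 0.1 nM final; luminescence is taken at baseline and 20 min post-agonist.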
3T3 cytotox = cytotoxic compounds in NIH 3T3 cells | Potency, µM (top dose mostly 96.7 µM), without a hit: at the top dose activity change, negative = cytotoxicity, actives largely listed as inhibitors | actives 4.3% (n = 94,000) | NIH 3T3 viability, CellTiter-Glo ATP luminescence, 48-72 h | AID 1345082; also: nearly all actives have a fitted effect of over 55% in size
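Mouse fibroblast NIH 3T3 cells, 400 per well, received compound via pintool and were incubated for 48 or 72 hr prior to CellTiter-Glo ATP luminescence measurement.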
* hit, by the source's call; i = inactive; ? = inconclusive; . = no result shown; [ ] = dose if it differs, or a comment. A selection: hits, their analogues and other compounds. The true share with any hit is near 11%. Unless noted, calls follow the shape of the dose curve; as a rule, active = well fitted curve in the direction sought with a large enough effect; inconclusive = small, poorly fitted or top-dose-only effect, or another doubt; inactive = no such curve, though single readings can be large; an effect the other way counts as inactive or inconclusive. % is scaled to controls: 0 for no effect and ±100 for the full control effect; potency is read from the fitted curve at half-maximal effect.

SMILES	HEK cytotox	FLuc inh	hNpr1 antagonist	3T3 cytotox
O=C(Nc1ccccc1)C1=NO[C@@H]2CN(Cc3ccc4[nH]ccc4c3)C[C@H]12	?	i	-4%[70.6 µM]	?
CNC(=O)c1cc(C2CC2)nc2onc(C3CCN(C(=O)c4ccccn4)C3)c12 (centres undefined)	-14%	.	.	-23%
CC(Cc1cnccn1)NC(=O)c1ccc2nc(-c3ccc(F)cc3)cn2c1 (centres undefined)	?	40µM*	6%	-7%
CCC1Oc2ccc(NC(=O)Cc3ccccc3)cc2CN(Cc2ccc(OC)cc2)C1=O (centres undefined)	?	i	0%	?
Cn1nc(C(=O)N2CCC(OCCOc3ccccc3)CC2)c2ccccc21	?	40µM*	-1%	?
COc1ccccc1C1NC(=O)N(CC(=O)N2CCCC2)C2=C1C(=O)OC2 (centres undefined)	i	i	7%	i
Cc1nn(-c2ccc(C(C)C)cc2)c(C)c1[C@@H]1C=C[C@@H](NCc2ccc(F)cc2)C1	8.9µM*	22µM*	?	7.1µM*
Cn1c(=O)c2ccnn2c2ccc(C(=O)NCC3CCN(Cc4cccc(F)c4)CC3)cc21	79µM*	i	2%	?
CCN1c2cc(C(=O)Nc3ccccc3)ccc2C(=O)N2CCCCCC21 (centres undefined)	40µM*	i	-3%	?
C1=C(c2nc(-c3ccc(N4CCOCC4)cc3)cc3c2ccn3Cc2cccnc2)CCOC1	?	i	-2%	?
CC[C@H]1CN(C(=O)c2ccc(F)cc2)CC[C@H]1CC(=O)Nc1nccs1	?	i	-14%[70.6 µM]	?
C#CCO[C@@H]1CCN(S(=O)(=O)c2cccs2)[C@H](C(=O)N[C@H](C)C(N)=O)C1	-17%[172 µM]	i	6%[70.6 µM]	-11%[174 µM]
COc1ccc(-c2cc(-c3cccnc3OC)cn3cncc23)cc1	?	i	-20%[70.6 µM]	35µM*
CCCn1ccnc1CN1CCCC12CCN(c1ccc(C(F)(F)F)cn1)CC2	35µM*	i	-1%	?
Cc1ccc(C2Cn3nnc(C(=O)N4CCC(C(=O)NCC(C)c5ccccc5)CC4)c3CO2)cc1 (centres undefined)	-1%	32µM*	-1%	i
O=C(N[C@H]1CO[C@H]2[C@@H]1OC[C@@H]2Nc1nccc(-c2ccccc2)n1)N1CCOCC1	-8%[172 µM]	i	5%[70.6 µM]	0%[174 µM]
COCCNC(=O)c1ccc(OC2CCN(C/C=C/c3ccc(F)cc3)CC2)c(Cl)c1	45µM*	i	?	?
CCN1CCN(CC(=O)N2C[C@@H](C(=O)O)[C@H](c3ccccc3OC)C2)CC1	-18%	i	3%	-1%
CCn1cc(CN2CCN(C(=O)c3ccsc3)CC2)ccc1=O	-17%	?	-2%	-19%
Fc1ccccc1CC1CCN(CC2[C@H]3CNC[C@@H]23)CC1 (some centres undefined)	?	i	4%	35µM*
O=c1cc(-c2cccnc2)oc2c(-c3ccccc3Oc3ccccc3)nccc12	100µM*	i	3%[70.6 µM]	?
Cc1cccc(C(=O)NC2CCN(c3cc(-c4ccc(Cl)cc4)[nH]n3)C2)c1 (centres undefined)	?	i	-15%	?
O=C(CCn1cncn1)N1CCOc2c(O)cc(-c3cccc(Cl)c3)cc2C1	?	i	7%	?
COc1ccc(Nc2ccnc(N3CC4CCC(C3)N4CC(F)(F)F)n2)cc1	32µM*	.	.	40µM*
COc1ccc([C@H]2C[C@@H](O)[C@@H](O)[C@@H]2NC(=O)c2cc3ccccc3s2)cc1	79µM*	i	?	?
SMILES	HEK cytotox	FLuc inh	hNpr1 antagonist	3T3 cytotox
Cn1c2c(c3ccccc31)CN(C(=O)Nc1ccccc1)CC2	-10%	i	-17%	?
COC(=O)[C@H](Cc1ccc(OC)cc1)NC(=O)[C@H]1CN(C(C)=O)CCN1S(=O)(=O)c1ccccc1	i	i	3%	45µM*
O=S(=O)(NCC1(COc2cnccn2)C[C@@H](O)[C@@H](O)C1)c1ccc(F)cc1 (some centres undefined)	?	i	-1%[70.6 µM]	?
COc1ccccc1-c1cc(-c2cccnc2)c2cncn2c1	?	i	-3%[70.6 µM]	?
COCCCn1c(=O)c(C(=O)N2CCN(C(=O)OC)CC2)nc2cccnc21	i	.	.	-16%
CC(C)NC(=O)c1cc(-c2ccccc2F)cc2c1OCCN2Cc1cccnc1	89µM*	i	-26%[70.6 µM]	79µM*
O=C(NCc1ccc2c(c1)OCO2)c1ccc2c(c1)N(C(=O)c1ccc(F)cc1)CC2	?	i	-30%	?
CNC(=O)c1cc(C2CC2)nc2onc(C3CCCN(C(=O)c4ccccc4)C3)c12 (centres undefined)	-15%	.	.	-18%
COC(=O)[C@@H](Cc1cccnc1)NC(=O)[C@H]1CN(C(=O)Nc2ccccc2)CCN1S(=O)(=O)c1ccccc1	i	i	-3%	-34%
COc1ccccc1Cn1ccn2nc3c(c2c1=O)CCCC3	45µM*	i	-4%	?
CCN1CCN(C(=O)c2cn3cc(-c4ccc(F)cc4)sc3n2)CC1	2%	.	.	-25%
c1cncc(Nc2cc3c(cn2)CN(CC2CCOCC2)CCN3)c1	-26%[172 µM]	?	3%[70.6 µM]	?
Cc1ccc(C)c(NC(=O)Cn2c(N3CCC(C)CC3)nc(C)cc2=O)c1	28µM*	i	-17%	?
COc1cc(OC)cc(C(=O)N2CCCN(c3cc(-c4ccc(F)cc4)[nH]n3)CC2)c1	?	i	-6%	-27%
Cc1ccc(C(=O)N2CCC3(CC2)NC(=O)N(c2ccc(F)cc2)N3)c(C)c1	?	i	1%	?
Cc1cccc(-c2noc([C@@H]3Cc4nc[nH]c4CN3C(=O)c3ccc(-c4ccccc4)cc3)n2)c1	35µM*	i	-26%	20µM*
O[C@@H]1C[C@@H](c2nc(-c3ccncc3)no2)N(Cc2ccc(F)cc2)C1	-5%[172 µM]	i	-3%[70.6 µM]	-22%[174 µM]
CCNC(=O)N1CCCC1c1noc(CCC(=O)NC(C)C)n1 (centres undefined)	7%	i	4%	4%
CC1(C)[C@H](Cc2cc(CN3CCOCC3)on2)C[C@@H]1N(Cc1ccco1)Cc1ccco1	?	i	-28%	?
O=C(NCc1cccc(C(F)(F)F)c1)c1ccc2nc(-c3ccccn3)oc2c1	?	.	.	40µM*
C1CC(Cc2noc(C3CCOCC3)n2)CN1 (centres undefined)	79µM*	i	4%	?
COc1cccc(CNC(=O)c2cn3cc(-c4cccnc4)sc3n2)c1	-31%	.	.	?
